# Data taken from ChEMBL document CHEMBL4513216, “Probing the Open Global Health Chemical Diversity Library for Multistage-Active Starting Points for Next-Generation Antimalarials” (ACS Infect Dis, 2020).
# The whole screen tested about 69,000 compounds, of which about 8,600 (12%) showed an effect of 50% or more. This is one part of a sample in which strong results are shown more often than they occur.
# Test system: Plasmodium berghei
# Assay: Screen against P. berghei liver stage (PbLuc), transformed with Luciferase, at 10uM
# Format: functional, HepG2
# Conditions: tested at 10 uM
row,Structure (SMILES),INHIBITION [%]
1,Fc1cccc(Cl)c1CNCc1ccccn1,10.7
2,COCCN(C)C[C@@H]1CN(C(=O)c2cccc(Cl)c2)C[C@@H]1CO,10.7
3,CC(C)n1cnc2ccc(NC(=O)CCCn3cccn3)cc2c1=O,-5.38
4,CC(=O)N1N=C(COc2ccc3c(c2)OCO3)OC1c1cccc(Cl)c1 (centres undefined),61.5
5,CCOCCC(=O)Nc1cccc(Cl)c1C(N)=O,-39.2
6,COC(=O)c1cc(OC)c(OC)cc1N(C)S(C)(=O)=O,44.3
7,Cc1cc(C(=O)NCCN2CCCc3ccccc32)[nH]n1,48.8
8,CCn1nc(C)c(CCN2CC3(CCOC3)CCC2=O)c1C (centres undefined),56.6
9,CS(=O)(=O)NCC(=O)NC1CCCN(c2ccccn2)C1 (centres undefined),7.605
10,CCN1Cc2c(C(=O)NC)ncn2-c2ccccc2S1(=O)=O,45.1
11,c1csc(CN2CCOCC3(CCN(C4CCOCC4)C3)C2)n1 (centres undefined),63.1
12,O=C1CCCC2=Nc3nonc3NC(c3cccc(F)c3F)C12 (centres undefined),4.66
13,CC(=O)NCc1ccc(C(=O)N2CCCC2c2cnn(C)c2)s1 (centres undefined),-25.9
14,O=C1CCC2(CCN(c3cccc(C(F)(F)F)n3)CC2)CN1CCO,47.9
15,CCN(CC)CC1CCN(Cc2ncc(C(C)(C)C)o2)CC1,47.4
16,Cc1ccc(S(=O)(=O)NC(=O)CCOCc2ccccc2)s1,36.3
17,CCN(CC)C(=O)Cn1ccc2cc(NC(=O)C3CC3)ccc21,52.7
18,CN1CCC(N(CCc2ccccc2)C(=O)c2cc[nH]c2)CC1,32.8
19,COCC(=O)N1CCC2(CC1)CN(CC1CC1)c1ccc(F)cc12,77.4
20,CN(C)C(=O)CCS(=O)(=O)Cc1coc(-c2ccc(F)cc2)n1,-23.4
21,CCC1CNCc2cc3c(C)ccc(C)c3nc2O1 (centres undefined),21.7
22,O=C(CCN1CCCCO1)N1CC[C@H](O)[C@@H](O)C1,28.7

row,Structure (SMILES),INHIBITION [%]
1,Cn1ncc2c(NC3CCC(N)CC3)nc(C(C)(C)C)nc21 (centres undefined),40.5
2,CC(C)CC(=O)N1CC[C@@H]2CN(Cc3cccnc3)S(=O)(=O)[C@@H]2CC1,42.1
3,CN(C)c1ccc(NC(=O)NCc2ccc(Cl)s2)cn1,-21
4,Cc1nc(CN(C)C2CCN(Cc3ccc(Cl)s3)C2)no1 (centres undefined),-35.7
5,Cc1noc(C)c1CN1CC[C@H]2OCC[C@@H](C(=O)NCC3CC3)[C@@H]2C1,-3.83
6,COCCNC(=O)NC(C)COc1ccc(F)cc1F (centres undefined),-2.48
7,CC(C)c1n[nH]c(C2CN(C(=O)c3csnn3)CCO2)n1 (centres undefined),52.7
8,CC(CNCc1ccc(Cl)cc1)Oc1ccccn1 (centres undefined),11.4
9,CN(CC(=O)NCC(F)(F)F)Cc1nc2c(s1)CCCC2,46.7
10,O=C(c1ccc[nH]1)N1CC[C@@H](OCC2CC2)[C@@H]1Cc1cccnc1,-68.6
11,Cc1cc(C)nc(N2CCCC(c3cccc(-n4ccnc4)n3)C2)n1 (centres undefined),69.3
12,COc1c(C)cnc(CN(C)C(=O)c2ccccc2O)c1C,26.3
13,CC(C)N1CCC(Cc2cncc(-c3cc(F)ccc3C(=O)O)n2)CC1,41.2
14,CCc1cnc(N2C[C@@H]3C[C@H](C(=O)N(C)C)[C@H](C2)O3)nc1,-46.9
15,CC(c1nncn1C)n1cc(-c2cc(CN3CCCC3)cs2)nn1 (centres undefined),57.2
16,Cc1nnc(CN2CCCC2c2ccc(Cl)c(Cl)c2)o1 (centres undefined),21.5
17,CS(=O)(=O)c1ccc(C(=O)N2CCCC(n3cncn3)C2)o1 (centres undefined),21.8
18,CCc1cccc(OCCCN(C)C(=O)CN2CCNC2=O)c1,17
19,O=C(c1ccncc1F)N1C[C@@H]2CC[C@H]1CN(Cc1cccnc1)C2,22.7
20,COCCC(=O)N(CCC#N)c1ccc(C)c(C)c1,27
21,CCCOC1CCCN(c2nc(CC)nc3c2cnn3C)C1 (centres undefined),7.77
22,COc1cc(OC)cc(-c2cc(CN)nc3ccnn23)c1,-18.2

row,Structure (SMILES),INHIBITION [%]
1,COCCN1C(=O)CCC12CCCN(Cc1ccccc1F)C2 (centres undefined),44.5
2,CCc1nc(CN2CCCN(C(=O)CCc3ccco3)CC2)cs1,73.1
3,CCCS(=O)(=O)N1CCc2nc(N3CCOCC3)nc(N(C)C)c2C1,43.8
4,O=C(C1CC1)N1CCC[C@]2(C[C@@H](OCc3ccncc3)CO2)C1,10.5
5,O=C(NCc1ccccc1OCC1CC1)C1CCOC1 (centres undefined),56.5
6,CN(Cc1ccccc1)C(=O)CN1CCOC(Cn2cncn2)C1 (centres undefined),-9.37
7,Cc1cnc(NC(=O)c2ccc(C3CCCN3CC(C)C)s2)s1 (centres undefined),64
8,O=C(CC(F)(F)F)N1C[C@H]2CCN[C@H]2C1,62.3
9,CCN(CC1CN(Cc2ncc(C)o2)CCO1)c1cccnn1 (centres undefined),-17.4
10,Cc1cnc(N2CCC3(CC2)CC3CNC(=O)C2CCC2)nc1 (centres undefined),50.7
11,Cc1cccc(CN2CCCC2c2cncc(Nc3nncs3)n2)c1 (centres undefined),46.2
12,CC(=O)N1CC(c2n[nH]c3ncccc23)C1,27.6
13,Cn1cnc2c(-c3cccnc3)nc(C3CCNCC3)cc21,48.4
14,CCOC(=O)[C@]12CCCN(Cc3ccco3)C[C@H]1CN(CCN(C)C)C2,-0.182
15,Cc1ccc(-c2cc(N)c(=O)n(CC(=O)NC3CCCC3)n2)s1,6.32
16,O=C(CNc1cc(F)ccc1OCC1CCCO1)N1CCOCC1 (centres undefined),19.5
17,O=C(NCc1cncc2c1CCN(Cc1ccoc1)C2)C1CC1,5.96
18,Cc1csc(CN2CCC3(CC2)COC(COCC2CC2)C3)n1 (centres undefined),43
19,CC(=O)c1ccc(NCc2cc3n(n2)CCCN(S(C)(=O)=O)C3)nc1,50.3
20,COCCN1C(=O)[C@@H]2CC[C@H]1CN(c1nccc(C)n1)C2,-39.2
21,CC1CN(C)CCN1CC(=O)NCCOc1ccc(Cl)cc1 (centres undefined),35.95
22,O=C(CCc1ccccn1)N1CCCN(C(=O)CC2CCCC2)CC1,21.5

row,Structure (SMILES),INHIBITION [%]
1,COCC1CC2(CCN(c3cccc(C)n3)CC2)CN1C(C)C (centres undefined),29.4
2,CC(C)c1ccc(C(CN)N2CCc3sccc3C2)cc1 (centres undefined),82.2
3,Cc1nc2cc(O)nn2c(C)c1CCC(=O)NCCc1ccccc1,22.3
4,O=C(Nc1nnn[nH]1)c1cc(-c2ccc(Br)s2)n[nH]1,11.3
5,CN1CC[C@]2(CN(CC3CCOC3)C[C@H]2c2ccccc2)C1=O (some centres undefined),57.3
6,Fc1ccc(CN2CCCC(c3cc4ncccc4[nH]3)C2)cc1 (centres undefined),85.65
7,COc1ccc(-c2cc(CN)nc3ccnn23)cc1,35.2
8,Cc1nn(C)c(C)c1OCC(=O)NCC(O)Cc1ccccc1 (centres undefined),67.4
9,c1ccc(OC[C@]23COC[C@H]2CN(c2ncccn2)C3)nc1,31.9
10,Cn1ccc(C(=O)NCc2ccc(N3CCCCC3)nc2)cc1=O,46.2
11,O=C(c1ccc(-n2cccc2)c(F)c1)N1CCCN2CCCC2C1 (centres undefined),-33.9
12,O=C(O)c1ccccc1-c1cnc(Cn2c(=O)cc[nH]c2=O)s1,22
13,Cc1nc(N2CCC3(CCCN(CC4CC4)C3=O)C2)c2sccc2n1 (centres undefined),82.9
14,CCC(O)CN1CCN(C(=O)c2cccc3[nH]ncc23)CC1 (centres undefined),-29.8
15,Cc1c(NC(=O)c2noc3c2CCCC3)cnn1C,10
16,Cc1cccc(CC2CCCN(C(=O)Cc3csc(C)n3)C2)n1 (centres undefined),-8.12
17,O[C@@H]1CN(Cc2ccc(F)c(F)c2)CC[C@H]1NCc1ccccn1,46.7
18,CCOc1ccc(C(=O)N2CCCC2c2c(C)nn(C)c2OC)cn1 (centres undefined),-105
19,Cc1noc(C)c1CN1C[C@@H](NC(=O)N(C)C)[C@H](C(C)C)C1,-9.29
20,O=c1cc(C2CCNCC2)nc(CCc2ccccn2)[nH]1,-0.273
21,O=C(NC1CCC1)[C@H]1C[C@H]2CN(S(=O)(=O)c3ccccc3)C[C@@H]1O2,51.2
22,CC1(C(=O)N2CCOCC2)CN(Cc2ccccn2)CCO1 (centres undefined),44.4

row,Structure (SMILES),INHIBITION [%]
1,CCc1nc(C2CCCN2Cc2cc(C)nc3ccccc23)no1 (centres undefined),60.75
2,COc1cc(CN2CCCC2)ccc1Oc1ncccc1C(F)(F)F,80.3
3,Cc1nn(C)c2ncnc(N3CCC(O)(CN4CCCC4)CC3)c12,30
4,CN(Cc1nccn1C)C1CCCN(CCCc2ccccc2)C1 (centres undefined),43.7
5,Cc1nnc(CN2CCCC2c2ccsc2)o1 (centres undefined),53.9
6,Cn1cc(CCNC(=O)NC2CCN(Cc3ccccn3)CC2)cn1,16.8
7,Cc1ccc(Nc2cc(N3CCN(S(C)(=O)=O)CC3)nc(C)n2)cc1,-19.7
8,CCn1cc(Cl)c(C(=O)NCCCN(C)C)n1,39.1
9,CNC(=O)c1nc2c(s1)CCN(C(=O)Cc1ccc(OC)cc1)CC2,14.2
10,CN(CCCO)c1nc(-c2ccc(C(N)=O)cc2)nc2c1CCNC2,-3.3
11,CN1CC[C@]2(CN(S(C)(=O)=O)C[C@H]2c2ccccc2)C1=O,48.4
12,CN(C(=O)Cc1ccc(F)cc1)C1CCN(c2ccccn2)CC1,-1.14
13,Cc1cccc(CN2CCOC(C)(C(=O)N3CCOCC3)C2)n1 (centres undefined),59
14,Cc1ccc(-c2cn[nH]c2C2CCCN(c3ncccn3)C2)cc1 (centres undefined),27.6
15,COc1ccc(NC(=O)CCN2CC=C(c3cnn(C)c3)CC2)c(C)c1,11.5
16,O=C(Cn1nc(-c2ccc(F)cc2)oc1=O)NCc1ccccc1F,-69.9
17,CO[C@H]1CC[C@H]2[C@H]1OCCN2C(=O)CCOc1ccccc1,14
18,c1cncc(COC[C@@H]2CCC[C@]23CNCCO3)c1,22.2
19,c1cc(CN2CCO[C@H]3[C@H](OCC4CCOCC4)CC[C@@H]32)co1,-34.9
20,CN1[C@@H]2CC[C@H]1CN(c1cc(Sc3cccs3)nc(N)n1)CC2,49.2
21,COc1ccc(CN2CCC3(CC2)CCN(c2ncccn2)CC3)cc1,67.7
